Records with an inconclusive call do not appear. Calls of active or inactive are those of the source. Rule for the calls: active = hit-call score of the fitted dose curve at least 0.9, where 1 is the maximum; inconclusive = response in the unintended direction; inactive = score below 0.9.
Key:
[1] = biological target: human Ephrin type-A Receptor 1 (EphA1), EPHA1 (gene 2041) (UniProt P21709); test: NVS_ENZ_hEphA1: NovaScreen (NVS) Enzymatic Assay for human Ephrin type-A Receptor 1 (EphA1) (AID 2283158);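 note: activity is signal loss versus DMSO meaning EphA1 kinase inhibition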
Sequence of human Ephrin type-A Receptor 1 (EphA1), EPHA1 (gene 2041) (P21709 whole entry, looked up): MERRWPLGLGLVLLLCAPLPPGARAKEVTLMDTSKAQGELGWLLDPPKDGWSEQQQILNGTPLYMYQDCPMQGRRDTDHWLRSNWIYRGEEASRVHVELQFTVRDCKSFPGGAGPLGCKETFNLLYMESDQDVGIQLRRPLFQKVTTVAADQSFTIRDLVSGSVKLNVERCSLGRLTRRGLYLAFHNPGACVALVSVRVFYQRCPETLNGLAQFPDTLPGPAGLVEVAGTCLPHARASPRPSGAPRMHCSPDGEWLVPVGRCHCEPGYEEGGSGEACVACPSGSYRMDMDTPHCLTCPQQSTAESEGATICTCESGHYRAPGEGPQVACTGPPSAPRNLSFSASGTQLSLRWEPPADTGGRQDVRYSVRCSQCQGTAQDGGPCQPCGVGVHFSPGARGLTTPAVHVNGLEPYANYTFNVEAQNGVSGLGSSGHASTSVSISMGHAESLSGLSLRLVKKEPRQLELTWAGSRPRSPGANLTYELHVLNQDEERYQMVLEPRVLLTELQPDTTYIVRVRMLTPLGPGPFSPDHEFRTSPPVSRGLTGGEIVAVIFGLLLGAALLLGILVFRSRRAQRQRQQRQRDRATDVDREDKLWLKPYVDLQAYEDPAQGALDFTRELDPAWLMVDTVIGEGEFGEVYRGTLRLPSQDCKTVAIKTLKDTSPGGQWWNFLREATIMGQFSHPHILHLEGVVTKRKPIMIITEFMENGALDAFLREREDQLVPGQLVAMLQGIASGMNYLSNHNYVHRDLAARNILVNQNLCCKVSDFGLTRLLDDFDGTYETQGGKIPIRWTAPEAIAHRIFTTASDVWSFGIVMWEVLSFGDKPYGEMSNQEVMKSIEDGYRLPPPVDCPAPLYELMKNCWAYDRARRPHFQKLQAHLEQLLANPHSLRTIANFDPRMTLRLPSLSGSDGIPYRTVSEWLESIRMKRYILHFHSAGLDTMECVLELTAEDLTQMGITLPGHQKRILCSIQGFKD
Procedure, shortened: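 Here the EphA1 protein is recombinant and the substrate fluorescent, with electrophoretic separation before fluorescence detection at 1 hour. Signal loss against DMSO defines activity; plate controls included; follow-up concentration series reach 50 uM.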

[2] = biological target: human Esterase Plasma (ES), BCHE (gene 590) (UniProt P06276); test: NVS_ENZ_hES: NovaScreen (NVS) Enzymatic Assay for human Esterase Plasma (ES) (AID 2283157)
Sequence of human Esterase Plasma (ES), BCHE (gene 590) (P06276 whole entry, looked up): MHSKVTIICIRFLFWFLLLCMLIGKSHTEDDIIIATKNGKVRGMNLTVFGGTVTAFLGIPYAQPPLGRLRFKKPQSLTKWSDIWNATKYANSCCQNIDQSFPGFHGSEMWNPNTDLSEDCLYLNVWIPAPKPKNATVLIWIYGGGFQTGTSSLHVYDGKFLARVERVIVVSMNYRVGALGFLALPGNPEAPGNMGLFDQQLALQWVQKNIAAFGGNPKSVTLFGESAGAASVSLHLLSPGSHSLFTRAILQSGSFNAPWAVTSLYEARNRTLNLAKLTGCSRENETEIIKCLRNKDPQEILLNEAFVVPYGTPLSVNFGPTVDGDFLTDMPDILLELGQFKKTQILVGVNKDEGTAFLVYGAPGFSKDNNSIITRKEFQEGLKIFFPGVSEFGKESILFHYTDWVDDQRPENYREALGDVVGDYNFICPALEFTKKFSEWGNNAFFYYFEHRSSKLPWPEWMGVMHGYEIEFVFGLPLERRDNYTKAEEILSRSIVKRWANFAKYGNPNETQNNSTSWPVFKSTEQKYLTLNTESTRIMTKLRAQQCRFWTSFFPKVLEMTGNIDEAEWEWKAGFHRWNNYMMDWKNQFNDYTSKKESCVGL
Procedure, shortened: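 Esterase from human plasma, cell-free, colorimetric absorbance read 0.25 h after dosing. Screened at 25 uM in duplicate, with threshold-passing chemicals run in concentration-response up to 50 uM; loss of signal fitted versus DMSO.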

[3] = biological target: Glycogen synthase kinase-3 beta (Homo sapiens) (UniProt P49841); test: NVS_ENZ_hGSK3b: NovaScreen (NVS) Enzymatic Assay for human Glycogen Synthase Kinase-3 beta (GSK3b) (AID 2283165)
Sequence of Glycogen synthase kinase-3 beta (Homo sapiens) (P49841 whole entry, looked up): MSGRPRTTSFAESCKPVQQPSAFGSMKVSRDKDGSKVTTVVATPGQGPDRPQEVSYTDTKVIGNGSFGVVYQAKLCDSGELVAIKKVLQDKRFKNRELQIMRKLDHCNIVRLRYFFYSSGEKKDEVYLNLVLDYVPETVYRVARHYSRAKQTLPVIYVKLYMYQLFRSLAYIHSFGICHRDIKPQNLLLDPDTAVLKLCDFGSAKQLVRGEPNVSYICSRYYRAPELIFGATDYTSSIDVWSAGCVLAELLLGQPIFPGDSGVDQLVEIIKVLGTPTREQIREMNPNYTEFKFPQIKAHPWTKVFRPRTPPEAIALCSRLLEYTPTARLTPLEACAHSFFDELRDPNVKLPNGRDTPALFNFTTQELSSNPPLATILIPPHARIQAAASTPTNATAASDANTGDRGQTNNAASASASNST
Procedure, shortened: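 Recombinant enzyme with specific fluorescent substrate, 1 h, product separated by electrophoretic mobility shift. Primary duplicate screen at 25 uM; actives (e.g. 30% inhibition) followed in singleton concentration-response to 50 uM. Signal loss fitted versus DMSO.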

[4] = biological target: human Dual Specificity Protein Phosphatase 3 (DUSP3), DUSP3 (gene 1845) (UniProt P51452); test: NVS_ENZ_hDUSP3: NovaScreen (NVS) Enzymatic Assay for human Dual Specificity Protein Phosphatase 3 (DUSP3) (AID 2283152);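 note: phosphatase activity of recombinant human DUSP3 on a fluorogenic substrate without cells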
Sequence of human Dual Specificity Protein Phosphatase 3 (DUSP3), DUSP3 (gene 1845) (P51452 whole entry, looked up): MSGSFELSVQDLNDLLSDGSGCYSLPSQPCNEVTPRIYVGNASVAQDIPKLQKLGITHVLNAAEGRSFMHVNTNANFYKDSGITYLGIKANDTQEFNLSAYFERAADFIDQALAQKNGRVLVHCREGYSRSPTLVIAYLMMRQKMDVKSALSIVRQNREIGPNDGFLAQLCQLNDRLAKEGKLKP
Procedure, shortened: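 Cell-free assay with recombinant human DUSP3 and fluorogenic substrate, read by fluorescence intensity. Primary screen ran duplicate at 25 uM; actives followed up in concentration series; loss of signal versus DMSO scored.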

[5] = biological target: Histone deacetylase 3 (Homo sapiens) (UniProt O15379); test: NVS_ENZ_hHDAC3: NovaScreen (NVS) Enzymatic Assay for human Histone Deacetylase 3 (HDAC3) (AID 2283163)
Sequence of Histone deacetylase 3 (Homo sapiens) (O15379 whole entry, looked up): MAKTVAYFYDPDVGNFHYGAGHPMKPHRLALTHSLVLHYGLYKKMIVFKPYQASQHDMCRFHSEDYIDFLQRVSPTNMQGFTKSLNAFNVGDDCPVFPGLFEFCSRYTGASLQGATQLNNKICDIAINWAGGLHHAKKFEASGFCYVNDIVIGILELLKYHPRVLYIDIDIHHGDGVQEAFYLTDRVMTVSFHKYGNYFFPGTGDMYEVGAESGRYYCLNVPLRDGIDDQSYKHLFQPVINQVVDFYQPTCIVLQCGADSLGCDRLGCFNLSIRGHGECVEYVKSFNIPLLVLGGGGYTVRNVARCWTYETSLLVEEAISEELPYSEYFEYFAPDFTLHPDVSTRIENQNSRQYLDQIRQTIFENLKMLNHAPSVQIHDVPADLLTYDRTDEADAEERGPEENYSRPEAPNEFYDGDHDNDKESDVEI
Description: NVS_ENZ_hHDAC3 is a biochemical, single-readout assay that uses extracted gene-proteins in a cell-free assay. Measurements were taken 1 hour after chemical dosing in a 384-well plate.NVS_ENZ_hHDAC3 is one of one assay component(s) measured or calculated from the NVS_ENZ_hHDAC3 assay. It is designed to make measurements of enzyme activity, a form of enzyme reporter, as detected with fluorescence intensity signals by Fluorescence and electrophoretic mobility shift technology.Data from the assay component NVS_ENZ_hHDAC3 was analyzed into 1 assay endpoint. This assay endpoint, NVS_ENZ_hHDAC3, was analyzed in the positive analysis fitting direction relative to DMSO as the negative control and baseline of activity. Using a type of enzyme reporter, loss-of-signal activity can be used to understand changes in the enzymatic activity as they relate to the gene HDAC3. Furthermore, this assay endpoint can be referred to as a primary readout, because this assay has produced multiple assay endpoints where this one serves a enzymatic activity function. To generalize the intended target to other relatable targets, this assay endpoint is annotated to the hydrolase intended target family, where the subfamily is histone deacetylase. […]

CDK2 (gene 1017) = CDK2 (gene 1017) (UniProt P24941); test: NVS_ENZ_hCDK2: NovaScreen (NVS) Enzymatic Assay for human Cyclin-Cependent Kinase 2 (CDK2) (AID 2283144)
Procedure, shortened: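 Cell-free recombinant human CDK2 with fluorescent substrate, product separated by electrophoretic mobility shift; 1 hr read. Primary screen at 25 uM in duplicate, actives retested in concentration-response up to 50 uM; loss of signal versus DMSO.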

[6] = biological target: human Casein Kinase 1-delta (CK1D), CSNK1D (gene 1453) (UniProt P48730); test: NVS_ENZ_hCK1D: NovaScreen (NVS) Enzymatic Assay for human Casein Kinase 1-delta (CK1D) (AID 2283148)
Sequence of human Casein Kinase 1-delta (CK1D), CSNK1D (gene 1453) (P48730 whole entry, looked up): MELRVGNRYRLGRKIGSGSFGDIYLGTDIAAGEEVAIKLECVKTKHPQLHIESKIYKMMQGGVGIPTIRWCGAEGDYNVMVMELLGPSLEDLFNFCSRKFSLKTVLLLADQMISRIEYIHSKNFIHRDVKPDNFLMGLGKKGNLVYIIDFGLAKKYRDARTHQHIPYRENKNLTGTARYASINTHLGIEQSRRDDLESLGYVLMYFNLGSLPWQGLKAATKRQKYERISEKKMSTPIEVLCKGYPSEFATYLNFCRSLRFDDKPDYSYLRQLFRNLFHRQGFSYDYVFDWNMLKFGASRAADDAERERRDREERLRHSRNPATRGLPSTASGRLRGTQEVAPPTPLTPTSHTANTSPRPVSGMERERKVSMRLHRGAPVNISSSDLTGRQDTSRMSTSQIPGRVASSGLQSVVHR
Procedure, shortened: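 Recombinant human CK1-delta, cell-free; fluorescent substrate with electrophoretic mobility-shift separation of product, read 1 h after dosing. Single 25 uM duplicate screen, then concentration-response up to 50 uM; loss of signal vs DMSO.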

[7] = biological target: human Colony Stimulating Factor 1 Receptor (CSF1R), CSF1R (gene 1436) (UniProt P07333); test: NVS_ENZ_hCSF1R: NovaScreen (NVS) Enzymatic Assay for human Colony Stimulating Factor 1 Receptor (CSF1R) (AID 2283150)
Sequence of human Colony Stimulating Factor 1 Receptor (CSF1R), CSF1R (gene 1436) (P07333 whole entry, looked up): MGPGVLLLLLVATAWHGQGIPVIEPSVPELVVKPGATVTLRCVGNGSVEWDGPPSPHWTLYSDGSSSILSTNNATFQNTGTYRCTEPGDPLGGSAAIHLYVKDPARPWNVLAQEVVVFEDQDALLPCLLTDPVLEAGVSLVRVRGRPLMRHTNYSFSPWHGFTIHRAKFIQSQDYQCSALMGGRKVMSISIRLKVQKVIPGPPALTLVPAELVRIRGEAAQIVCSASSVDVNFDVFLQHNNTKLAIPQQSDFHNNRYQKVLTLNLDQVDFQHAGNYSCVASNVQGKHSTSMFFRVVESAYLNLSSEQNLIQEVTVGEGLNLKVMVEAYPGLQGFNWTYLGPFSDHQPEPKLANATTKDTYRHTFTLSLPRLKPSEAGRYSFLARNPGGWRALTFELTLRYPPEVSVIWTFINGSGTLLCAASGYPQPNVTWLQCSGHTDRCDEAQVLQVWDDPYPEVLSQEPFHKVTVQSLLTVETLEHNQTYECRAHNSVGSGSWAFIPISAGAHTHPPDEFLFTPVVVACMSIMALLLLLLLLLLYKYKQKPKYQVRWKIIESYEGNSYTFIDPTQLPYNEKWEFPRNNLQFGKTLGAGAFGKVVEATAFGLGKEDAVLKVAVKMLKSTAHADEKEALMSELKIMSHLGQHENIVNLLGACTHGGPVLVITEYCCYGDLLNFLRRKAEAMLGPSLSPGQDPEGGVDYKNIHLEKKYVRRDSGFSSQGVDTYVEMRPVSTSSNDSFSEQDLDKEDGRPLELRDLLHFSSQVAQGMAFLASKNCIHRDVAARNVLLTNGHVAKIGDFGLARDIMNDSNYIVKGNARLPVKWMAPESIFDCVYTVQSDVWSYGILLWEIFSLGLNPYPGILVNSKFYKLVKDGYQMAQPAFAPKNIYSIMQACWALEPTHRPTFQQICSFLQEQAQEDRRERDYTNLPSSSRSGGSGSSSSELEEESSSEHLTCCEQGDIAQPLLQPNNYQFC
Procedure, shortened: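 Cell-free recombinant human CSF1R kinase with fluorescent substrate, product separated by electrophoretic mobility shift; read 1 h after dosing. Primary screen at 25 uM in duplicate, actives then in concentration-response up to 50 uM, relative to DMSO.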

[8] = biological target: human Elastase, ELANE (gene 1991) (UniProt P08246); test: NVS_ENZ_hElastase: NovaScreen (NVS) Enzymatic Assay for human Elastase (AID 2283153)
Sequence of human Elastase, ELANE (gene 1991) (P08246 whole entry, looked up): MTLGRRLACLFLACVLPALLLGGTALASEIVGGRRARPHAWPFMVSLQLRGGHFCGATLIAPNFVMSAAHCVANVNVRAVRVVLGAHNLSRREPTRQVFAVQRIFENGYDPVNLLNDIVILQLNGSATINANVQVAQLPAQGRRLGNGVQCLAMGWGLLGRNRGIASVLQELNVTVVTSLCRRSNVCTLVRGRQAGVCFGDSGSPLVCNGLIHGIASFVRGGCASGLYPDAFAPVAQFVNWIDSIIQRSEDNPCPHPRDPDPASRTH
Procedure, shortened: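 Cell-free elastase from human neutrophils, 1.5 h after dosing, activity read by absorbance. Primary screen in duplicate at 25 uM; hits (e.g., 30% inhibition) rerun in singleton concentration-response up to 50 uM, fitted versus DMSO.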

[9] = biological target: human FYN Proto-Oncogene, Src family Tyrosine Kinase (Fyn), FYN (gene 2534) (UniProt P06241); test: NVS_ENZ_hFyn: NovaScreen (NVS) Enzymatic Assay for human FYN Proto-Oncogene, Src family Tyrosine Kinase (Fyn) (AID 2283161)
Sequence of human FYN Proto-Oncogene, Src family Tyrosine Kinase (Fyn), FYN (gene 2534) (P06241 whole entry, looked up): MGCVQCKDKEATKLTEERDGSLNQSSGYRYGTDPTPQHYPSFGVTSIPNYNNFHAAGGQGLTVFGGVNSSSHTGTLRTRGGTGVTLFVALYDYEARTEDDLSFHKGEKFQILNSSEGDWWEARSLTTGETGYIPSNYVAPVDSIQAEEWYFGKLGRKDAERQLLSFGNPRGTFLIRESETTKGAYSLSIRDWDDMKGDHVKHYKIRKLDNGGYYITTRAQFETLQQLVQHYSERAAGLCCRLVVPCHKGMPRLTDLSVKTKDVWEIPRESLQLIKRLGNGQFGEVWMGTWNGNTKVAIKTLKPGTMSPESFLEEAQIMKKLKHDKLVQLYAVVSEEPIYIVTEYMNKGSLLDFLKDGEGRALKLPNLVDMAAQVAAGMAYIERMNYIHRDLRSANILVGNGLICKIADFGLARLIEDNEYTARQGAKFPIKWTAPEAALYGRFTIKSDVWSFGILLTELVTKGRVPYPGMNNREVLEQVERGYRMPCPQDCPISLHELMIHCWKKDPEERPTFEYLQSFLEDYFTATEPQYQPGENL
Procedure, shortened: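 Recombinant enzyme with fluorescent substrate, product separated by electrophoretic mobility shift; read 1 h after dosing. Duplicate 25 uM single-point screen, actives retested in concentration series; loss of signal vs DMSO.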

Cc1ccc(C(=O)c2ccccc2)cc1
outcome [1]: inactive

CN(C)CCOC(c1ccccc1)c1ccccc1
AC50 [2]: 11.4 µM (active)

CC(C)(C)c1ccc(O)c(O)c1
outcome [1]: inactive

N=C(N)c1ccc(OCCCCCOc2ccc(C(=N)N)cc2)cc1
AC50 [2]: 6.56 µM (active)

CCCCC=O
outcome [3]: inactive

CCCCCCCCCCCCCCCCCC[N+](C)(C)Cc1ccccc1
AC50 [4]: 4.54 µM (active)
outcome [1]: inactive

O=C(CCCN1CCC(O)(c2ccc(Cl)cc2)CC1)c1ccc(F)cc1
AC50 [2]: 6.15 µM (active)

CCCCc1oc2ccccc2c1C(=O)c1cc(I)c(OCCN(CC)CC)c(I)c1
outcome [2]: inactive

O=C(c1ccccc1)c1ccccc1
outcome [3]: inactive

O=C(NO)c1ccccc1
outcome [1]: inactive

CCC(C)c1ccccc1O (centres undefined)
outcome [5]: inactive

CCCCCCCCCCCCOS(=O)(=O)O
outcome (CDK2 (gene 1017)): inactive
outcome [6]: inactive
AC50 [7]: 29.1 µM (active)
outcome [1]: inactive
outcome [5]: inactive

CCCCCCCCCCCCCCCC(=O)OC
AC50 [4]: 6.25 µM (active)

CCCCCCCCCCCC
outcome [1]: inactive

CS(=O)(=O)c1ccc([C@@H](CC2CCCC2)C(=O)Nc2cnccn2)cc1Cl
outcome [6]: inactive
AC50 [4]: 6.36 µM (active)

Cc1[nH]nc2c1N=C(c1ccccc1Cl)c1cc([N+](=O)[O-])ccc1N2
AC50 (CDK2 (gene 1017)): 0.0067 µM (active)
AC50 [7]: 0.00229 µM (active)
AC50 [4]: 16.9 µM (active)
AC50 [8]: 4.93 µM (active)
AC50 [1]: 8.96 µM (active)
outcome [9]: inactive
AC50 [3]: 0.00229 µM (active)

CC1=NN(c2ccccc2)C(=O)C1
outcome [1]: inactive
